Screening data as filed in PubChem BioAssay.
The list is not random: actives were taken first. Their share in the collection is about 4.6%.
TRHR enhancer-1 = allosterically enhances the human TRH receptor | P34981 | TRHR cells, fluo-8 calcium fluorescence, EC20 TRH enhancement | enhancement, % at 2 µM | 360,000 tested, 0.66% active; in the data active = enhancement above about 30%; also: 0% is about no effect
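Enhancer read-out: after compound pinning and an initial kinetic agonist-mode read, an EC20 of TRH (10 nM final) was injected and fluo-8 calcium signal (Ex 480/Em 530) followed at 1 s/cycle for 100 cycles in TRHR-expressing cells.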
D1 PAM = enhances dopamine response at the human D1 receptor. potentiation, % at 10 µM. 360,000 tested, 0.036% active. HEK293 TREx D1 cells, calcium flux, dopamine EC20 potentiation. AID 504651. P21728; in the data active = potentiation above about 30%; also: 0% is about no effect
Target sequence (P21728 whole entry, looked up): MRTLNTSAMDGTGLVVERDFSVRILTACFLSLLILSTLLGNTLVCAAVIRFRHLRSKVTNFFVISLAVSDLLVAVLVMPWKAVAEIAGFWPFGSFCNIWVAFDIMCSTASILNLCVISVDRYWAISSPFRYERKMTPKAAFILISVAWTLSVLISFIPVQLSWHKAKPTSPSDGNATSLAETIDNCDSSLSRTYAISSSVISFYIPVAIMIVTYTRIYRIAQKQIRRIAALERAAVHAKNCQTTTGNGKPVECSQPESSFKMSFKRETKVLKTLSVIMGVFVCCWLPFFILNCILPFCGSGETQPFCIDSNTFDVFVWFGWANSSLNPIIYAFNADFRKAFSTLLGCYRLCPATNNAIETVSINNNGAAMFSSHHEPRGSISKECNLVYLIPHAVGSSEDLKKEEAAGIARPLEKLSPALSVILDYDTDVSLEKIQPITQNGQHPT
D1 agonist = agonists of human D1 dopamine receptor; P21728; HEK293 T-REx D1 cells, calcium flux, agonist mode; 360,000 tested, 1% active; activation, % at 2 µM; in the data active = activation above about 30%; also: 0% is about no effect
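Tetracycline-induced HEK293 TREx D1 cells, force-coupled to calcium signalling, were dye-loaded with a no-wash calcium kit. Compound was pin-added after a 10 s baseline. Fluorescence was read kinetically at 1 cycle/s for 180 s, with calcium rises flagged as agonism.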
D1 antagonist = antagonists of human D1 dopamine receptor. P21728. HEK293 TREx D1 cells, calcium flux, dopamine EC80; hits give low values. activity change, negative = inhibition, % at 10 µM. 360,000 tested, 3.2% active. AID 504652; in the data active = activity change below about -30%; also: % is scaled to controls: 0 for no effect and ±100 for the full control effect
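Using tetracycline-induced force-coupled D1 Hek293 cells and a calcium dye, signals were followed for 180 s after compound, then for 180 s after EC80 dopamine, to detect inhibitors.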
TRHR agonist-1 = activates the human TRH receptor. P34981. TRHR cells, calcium flux fluo-8, FDSS agonist mode. activation, % at 2 µM. 360,000 tested, 0.18% active; in the data active = activation above about 30%; also: 0% is about no effect
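Read-out: compound-evoked intracellular calcium rise in TRHR cells, fluo-8 dye, kinetic FDSS fluorescence at 1 s/cycle following a 10-cycle baseline. Cells cultured overnight before dye loading (30 min–1.5 h, RT).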
TRHR enhancer-2 = human TRH receptor allosteric enhancement confirmation; shares compounds with TRHR enhancer-1; TRH receptor cell assay, enhancer confirmation qHTS; activity change, negative = inhibition, % at 46.1 µM; 970 tested, under 10 active; AID 493076;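 also: compound effect scored on response to added TRH at EC20 of 10 nM; 0% is about no effect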
TRHR agonist-2 = human TRH receptor agonism confirmation | shares compounds with TRHR enhancer-1 | TRHR-expressing cells, agonist activation read-out | 970 tested, 8% active | AID 493078 | Potency, µM (series often up to 46.1 µM), for inactives: at the highest dose activation, hits mostly activators; also: potency is read from the fitted curve at half-maximal effect; 0% is about no effect; nearly all actives have a fitted effect of over 75% in size
* hit, by the source's call; ? = inconclusive; . = no result shown. Unless noted, calls follow the shape of the dose curve; as a rule, active = well fitted curve in the direction sought with a large enough effect; inconclusive = small, poorly fitted or top-dose-only effect, or another doubt; inactive = no such curve, though single readings can be large; an effect the other way counts as inactive or inconclusive.

SMILES	TRHR enhancer-1	D1 PAM	D1 agonist	D1 antagonist	TRHR agonist-1	TRHR enhancer-2	TRHR agonist-2
Cc1ccc(NC(=O)c2cnn3c2NC(c2ccccc2)=CC3c2ccccc2)cc1 (stereo unspecified)	-6	-3	3	-8	4	.	.
CC(SCc1ccccc1)C(=O)Nc1ccccc1F (stereo unspecified)	56*	-5	3	-1	0	1	0%
NC(=O)c1nc(C2CCCCC2)nc2c1[nH]c(=O)n2-c1ccc(F)cc1	1	-1	1	3	0	.	.
O=C(c1ccc2c(c1)N(Cc1ccccc1F)C(=O)c1ccccc1S2(=O)=O)N1CCCCC1	-1	-2	4	5	0	.	.
O=C(NCc1cccs1)c1cccnc1C(=O)O	7	0	2	-8	51*	-2	-1%
CCOC(=O)NC(=O)c1cn(Nc2ncc(C(F)(F)F)cc2Cl)c(=O)[nH]c1=O	-1	-5	3	-20	0	.	.
O=C(NC1CC1)C1=NOC(CNc2ncc(C(F)(F)F)cc2Cl)C1 (stereo unspecified)	46*	2	1	1	1	-5	2%
O=C(c1ccc(COc2ccccc2[N+](=O)[O-])o1)N1CCCCCC1	6	-3	5	-1	-1	.	.
O=C(NC(=S)NNC(=O)c1ccccc1O)c1cccc([N+](=O)[O-])c1	6	2	4	4	0	.	.
COc1cc([N+](=O)[O-])ccc1NC(=O)CSc1nnc(C)c(C)n1	-3	-4	1	6	-1	.	.
Cc1c(CCO)c(=O)n(C)n1C(=O)c1ccc(F)cc1	-1	-7	5	12	0	.	.
COc1ccc(N(CC(=O)Nc2cccc(C(C)=O)c2)S(C)(=O)=O)cc1OC	53*	6	1	-6	1	-8	0%
COc1ccccc1N1C(C)=CC(=C(C#N)c2nc3ccccc3s2)C=C1C	-6	11	191*	-24	46*	?	18µM*
COc1ccc(C(=O)OCc2cc(=O)n3c(C)csc3n2)cc1F	2	-8	5	-12	1	.	.
CCn1c(C(=O)N2CCC(C(=O)N3CCN(c4cccc(C)c4C)CC3)CC2)cc2sccc21	2	-4	3	-15	0	.	.
NC(=O)c1ccc[n+]([C@H]2O[C@@H](COP(=O)([O-])OP(=O)(O)OC[C@H]3O[C@@H](n4cnc5c(N)ncnc54)[C@H](O)[C@@H]3O)[C@H](O)[C@@H]2O)c1	9	23	190*	20	27	-1	?
COc1cccc(C2=NC(C)(C)NC(c3ccccc3O)C2)c1 (stereo unspecified)	42*	4	2	-20	1	0	0%
C=CCN(Cc1cn(C)nc1-c1cccc(Cl)c1)C1CCS(=O)(=O)C1 (stereo unspecified)	46*	-2	0	1	0	-3	0%
O=C(O)C=C1CCN(c2ncc(C(F)(F)F)cc2Cl)CC1	43*	-2	3	2	0	-1	-1%
CN(C)Cc1c(O)ccc2c1O/C(=C\C=C\c1ccccc1)C2=O	-3	1	45*	7	28	-3	18µM*
CCc1ccccc1NC(=O)CN(C)C(=O)Cn1ncc(Cl)c(Cl)c1=O	49*	-5	2	-1	0	-2	1%
O=C(Nc1ccc(F)cc1F)N1CCCN(c2ccc(C(F)(F)F)cn2)CC1	-3	-2	10	-13	0	.	.
Cn1c(N)c(C(=O)COC(=O)CCC2CCCCC2)c(=O)n(C)c1=O	46*	3	19	21	0	1	-1%
COc1cc(/C=C2/C(=O)NN(c3cccc(C)c3)C2=O)ccc1OC(=O)c1ccco1	52*	-5	1	12	-1	-14	3%
COc1ccc(Cc2nc3c4cnn(-c5cccc(F)c5)c4ncn3n2)cc1	7	3	-1	-2	0	.	.
SMILES	TRHR enhancer-1	D1 PAM	D1 agonist	D1 antagonist	TRHR agonist-1	TRHR enhancer-2	TRHR agonist-2
Cc1nn(CCC(=O)NCc2ccc(Cl)cc2)c(=O)c2nn(-c3ccccc3)c(C)c12	-4	0	2	-2	0	.	.
c1ccc(Cn2nnc3c(N4CCC5(CC4)OCCO5)ncnc32)cc1	-2	-7	-2	-4	0	.	.
O=C1/C(=C/c2ccccc2)Nc2ccccc21	10	-3	50*	-11	50*	14	16µM*
CC(=O)c1ccc(NC(=O)CSc2ccsc2[N+](=O)[O-])cc1	-4	-7	0	2	0	.	.
O=c1cc(O)n(C2CCCCCC2)c(=O)[nH]1	-9	1	0	-24	2	.	.
CN(C[C@H](Cc1ccccc1)N(CCN(CCc1ccccc1)N=O)N=O)N=O	43*	-4	-5	19	0	-5	3%
CC(C)c1c(C(=O)N/N=C/c2ccoc2)nnn1-c1nonc1N	9	6	16	5	0	.	.
COC(=O)c1ccc(C2Nc3c(C)cccc3-c3cc(C)nn32)cc1 (stereo unspecified)	6	-8	0	3	0	.	.
Cc1ccc(C(=O)NCc2ccncc2)cc1S(=O)(=O)N1CCOCC1	44*	1	-1	-17	0	-8	1%
CC(C)c1ccccc1N=C1SCCN1C1CCS(=O)(=O)C1 (stereo unspecified)	70*	-1	2	-1	0	1	?
CCC(CC)C(=O)Nc1nnc(S(=O)(=O)N2CCCCCC2)s1	-8	5	7	0	2	.	.
CC(C)c1ccc(NC2CCCN(C(=O)c3cnsn3)C2)cc1 (stereo unspecified)	-1	-9	1	2	0	.	.
CN(C)CCCNc1oc(-c2ccccc2Cl)nc1S(=O)(=O)c1ccc(F)cc1	57*	-6	15	-15	2	?	?
N#Cc1nc(COc2ccccc2)oc1NCCCn1ccnc1	57*	-1	2	-33*	0	-5	1%
Cc1ccc(C2C(C#N)=C(N)Oc3n[nH]c(C)c32)cc1 (stereo unspecified)	2	-8	1	8	0	.	.
